Data as given in ChEMBL document CHEMBL1961873, “Compounds: GSK PKIS; Assays: Nanosyn kinase panel” (2012).

Columns and labels:
[1] = biological target: Sphingosine kinase 1 (Homo sapiens) (UniProt Q9NYA1); conditions: at 1 µM;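 also: mean SPHK1 inhibition value reported from the GSK PKIS kinase panel screen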
[2] = biological target: T1, Sphingosine kinase 2 (Homo sapiens) (UniProt Q9NRA0); conditions: at 0.1 µM
T1 sequence (whole entry): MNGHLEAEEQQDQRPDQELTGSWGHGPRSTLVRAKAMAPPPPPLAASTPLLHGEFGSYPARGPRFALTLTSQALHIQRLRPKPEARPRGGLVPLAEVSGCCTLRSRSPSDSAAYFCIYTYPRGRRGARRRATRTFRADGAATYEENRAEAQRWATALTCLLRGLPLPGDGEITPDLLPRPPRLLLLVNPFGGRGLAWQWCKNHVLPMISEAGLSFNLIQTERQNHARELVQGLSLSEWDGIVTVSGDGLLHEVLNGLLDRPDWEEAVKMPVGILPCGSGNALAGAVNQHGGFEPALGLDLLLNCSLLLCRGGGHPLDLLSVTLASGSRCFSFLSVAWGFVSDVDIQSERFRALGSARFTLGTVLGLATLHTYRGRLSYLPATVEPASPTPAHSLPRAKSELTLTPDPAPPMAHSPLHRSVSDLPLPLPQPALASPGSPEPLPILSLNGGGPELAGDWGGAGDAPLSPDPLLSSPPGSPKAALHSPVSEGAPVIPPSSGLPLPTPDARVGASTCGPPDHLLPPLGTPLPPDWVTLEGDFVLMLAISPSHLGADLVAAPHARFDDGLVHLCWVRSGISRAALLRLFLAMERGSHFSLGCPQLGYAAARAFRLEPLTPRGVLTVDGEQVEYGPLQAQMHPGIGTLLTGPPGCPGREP

[3] = biological target: T1, Sphingosine kinase 2 (Homo sapiens); conditions: at 1 µM
[4] = biological target: Casein kinase II subunit alpha (Homo sapiens) (UniProt P68400); conditions: at 0.1 µM
Chain of Casein kinase II subunit alpha (Homo sapiens) (P68400 whole entry, looked up): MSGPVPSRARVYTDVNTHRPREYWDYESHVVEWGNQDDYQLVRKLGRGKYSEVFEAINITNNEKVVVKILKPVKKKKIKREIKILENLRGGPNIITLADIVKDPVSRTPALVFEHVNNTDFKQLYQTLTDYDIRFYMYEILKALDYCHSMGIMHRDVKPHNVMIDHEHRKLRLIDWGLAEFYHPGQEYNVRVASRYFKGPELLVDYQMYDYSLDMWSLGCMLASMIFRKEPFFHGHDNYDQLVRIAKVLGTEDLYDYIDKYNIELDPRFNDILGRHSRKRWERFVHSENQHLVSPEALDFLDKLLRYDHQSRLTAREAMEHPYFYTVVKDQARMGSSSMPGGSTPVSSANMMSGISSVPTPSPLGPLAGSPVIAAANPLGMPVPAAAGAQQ

[5] = biological target: Casein kinase II subunit alpha (Homo sapiens) (UniProt P68400); conditions: at 1 µM
[6] = biological target: T2, Inhibitor of nuclear factor kappa-B kinase subunit alpha (Homo sapiens) (UniProt O15111); conditions: at 0.1 µM
T2 sequence (whole entry): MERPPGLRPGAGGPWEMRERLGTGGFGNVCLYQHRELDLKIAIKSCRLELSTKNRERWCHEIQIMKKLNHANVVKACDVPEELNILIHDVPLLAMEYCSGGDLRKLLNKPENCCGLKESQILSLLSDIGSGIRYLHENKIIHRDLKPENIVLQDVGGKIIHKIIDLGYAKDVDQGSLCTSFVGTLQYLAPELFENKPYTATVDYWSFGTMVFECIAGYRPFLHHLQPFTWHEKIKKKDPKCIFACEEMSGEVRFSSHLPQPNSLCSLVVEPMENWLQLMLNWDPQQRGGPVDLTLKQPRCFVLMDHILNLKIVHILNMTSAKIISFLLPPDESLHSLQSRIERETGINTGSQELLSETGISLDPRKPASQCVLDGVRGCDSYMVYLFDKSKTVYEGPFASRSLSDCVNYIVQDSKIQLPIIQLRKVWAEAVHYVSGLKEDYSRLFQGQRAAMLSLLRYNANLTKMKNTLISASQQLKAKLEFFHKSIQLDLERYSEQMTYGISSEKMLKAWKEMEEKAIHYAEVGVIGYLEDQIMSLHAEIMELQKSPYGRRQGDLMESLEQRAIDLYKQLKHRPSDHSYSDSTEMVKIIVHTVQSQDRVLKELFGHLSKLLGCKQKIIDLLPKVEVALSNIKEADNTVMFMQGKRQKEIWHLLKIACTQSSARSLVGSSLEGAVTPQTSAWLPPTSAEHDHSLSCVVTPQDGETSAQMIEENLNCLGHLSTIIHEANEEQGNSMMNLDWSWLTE

[7] = biological target: T2, Inhibitor of nuclear factor kappa-B kinase subunit alpha (Homo sapiens); conditions: at 1 µM
[8] = biological target: T3, Inhibitor of nuclear factor kappa-B kinase subunit beta (Homo sapiens) (UniProt O14920); conditions: at 0.1 µM
T3 sequence (whole entry): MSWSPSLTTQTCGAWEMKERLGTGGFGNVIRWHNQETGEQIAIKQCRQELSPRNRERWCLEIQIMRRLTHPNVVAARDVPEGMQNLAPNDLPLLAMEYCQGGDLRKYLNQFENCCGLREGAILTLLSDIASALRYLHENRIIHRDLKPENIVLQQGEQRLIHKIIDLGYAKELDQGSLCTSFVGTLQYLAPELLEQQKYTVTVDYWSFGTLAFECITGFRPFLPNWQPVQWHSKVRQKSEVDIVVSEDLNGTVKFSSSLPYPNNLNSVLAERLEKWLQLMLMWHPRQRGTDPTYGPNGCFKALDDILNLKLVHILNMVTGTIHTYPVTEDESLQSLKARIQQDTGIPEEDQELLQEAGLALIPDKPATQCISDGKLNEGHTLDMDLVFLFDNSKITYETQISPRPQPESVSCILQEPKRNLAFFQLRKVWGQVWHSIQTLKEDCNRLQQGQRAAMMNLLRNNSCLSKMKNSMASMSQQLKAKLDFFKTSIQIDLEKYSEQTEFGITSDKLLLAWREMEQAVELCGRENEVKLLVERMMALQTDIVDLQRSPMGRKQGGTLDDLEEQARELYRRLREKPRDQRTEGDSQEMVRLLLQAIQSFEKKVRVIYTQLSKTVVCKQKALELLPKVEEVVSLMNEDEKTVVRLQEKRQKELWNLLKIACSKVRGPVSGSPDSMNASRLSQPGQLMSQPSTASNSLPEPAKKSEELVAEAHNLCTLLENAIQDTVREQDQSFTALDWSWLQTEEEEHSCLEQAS

[9] = biological target: T3, Inhibitor of nuclear factor kappa-B kinase subunit beta (Homo sapiens); conditions: at 1 µM
[10] = biological target: T4, Inhibitor of nuclear factor kappa-B kinase subunit epsilon (Homo sapiens) (UniProt Q14164); conditions: at 0.1 µM
T4 sequence (whole entry): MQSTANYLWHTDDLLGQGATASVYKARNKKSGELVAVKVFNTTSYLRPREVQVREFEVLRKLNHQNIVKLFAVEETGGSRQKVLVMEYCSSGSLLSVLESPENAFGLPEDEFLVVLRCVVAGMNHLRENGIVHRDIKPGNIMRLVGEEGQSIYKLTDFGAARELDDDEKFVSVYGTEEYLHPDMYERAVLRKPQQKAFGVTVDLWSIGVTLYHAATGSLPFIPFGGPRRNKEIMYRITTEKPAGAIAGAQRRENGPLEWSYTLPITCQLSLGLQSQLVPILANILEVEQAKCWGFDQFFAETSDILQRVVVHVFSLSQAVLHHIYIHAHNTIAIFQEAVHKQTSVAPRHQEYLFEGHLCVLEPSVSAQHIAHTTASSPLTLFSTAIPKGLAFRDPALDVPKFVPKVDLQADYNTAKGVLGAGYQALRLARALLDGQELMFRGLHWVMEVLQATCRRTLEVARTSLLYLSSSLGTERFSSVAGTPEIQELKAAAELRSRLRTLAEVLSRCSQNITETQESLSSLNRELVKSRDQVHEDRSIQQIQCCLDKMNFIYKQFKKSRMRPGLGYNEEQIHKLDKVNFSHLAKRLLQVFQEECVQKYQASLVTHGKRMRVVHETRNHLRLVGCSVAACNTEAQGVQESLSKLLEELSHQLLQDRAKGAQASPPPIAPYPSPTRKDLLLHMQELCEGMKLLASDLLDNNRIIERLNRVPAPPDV

[11] = biological target: T4, Inhibitor of nuclear factor kappa-B kinase subunit epsilon (Homo sapiens); conditions: at 1 µM
[12] = biological target: T5, Serine/threonine-protein kinase Nek1 (Homo sapiens) (UniProt Q96PY6); conditions: at 0.1 µM
T5 sequence (whole entry): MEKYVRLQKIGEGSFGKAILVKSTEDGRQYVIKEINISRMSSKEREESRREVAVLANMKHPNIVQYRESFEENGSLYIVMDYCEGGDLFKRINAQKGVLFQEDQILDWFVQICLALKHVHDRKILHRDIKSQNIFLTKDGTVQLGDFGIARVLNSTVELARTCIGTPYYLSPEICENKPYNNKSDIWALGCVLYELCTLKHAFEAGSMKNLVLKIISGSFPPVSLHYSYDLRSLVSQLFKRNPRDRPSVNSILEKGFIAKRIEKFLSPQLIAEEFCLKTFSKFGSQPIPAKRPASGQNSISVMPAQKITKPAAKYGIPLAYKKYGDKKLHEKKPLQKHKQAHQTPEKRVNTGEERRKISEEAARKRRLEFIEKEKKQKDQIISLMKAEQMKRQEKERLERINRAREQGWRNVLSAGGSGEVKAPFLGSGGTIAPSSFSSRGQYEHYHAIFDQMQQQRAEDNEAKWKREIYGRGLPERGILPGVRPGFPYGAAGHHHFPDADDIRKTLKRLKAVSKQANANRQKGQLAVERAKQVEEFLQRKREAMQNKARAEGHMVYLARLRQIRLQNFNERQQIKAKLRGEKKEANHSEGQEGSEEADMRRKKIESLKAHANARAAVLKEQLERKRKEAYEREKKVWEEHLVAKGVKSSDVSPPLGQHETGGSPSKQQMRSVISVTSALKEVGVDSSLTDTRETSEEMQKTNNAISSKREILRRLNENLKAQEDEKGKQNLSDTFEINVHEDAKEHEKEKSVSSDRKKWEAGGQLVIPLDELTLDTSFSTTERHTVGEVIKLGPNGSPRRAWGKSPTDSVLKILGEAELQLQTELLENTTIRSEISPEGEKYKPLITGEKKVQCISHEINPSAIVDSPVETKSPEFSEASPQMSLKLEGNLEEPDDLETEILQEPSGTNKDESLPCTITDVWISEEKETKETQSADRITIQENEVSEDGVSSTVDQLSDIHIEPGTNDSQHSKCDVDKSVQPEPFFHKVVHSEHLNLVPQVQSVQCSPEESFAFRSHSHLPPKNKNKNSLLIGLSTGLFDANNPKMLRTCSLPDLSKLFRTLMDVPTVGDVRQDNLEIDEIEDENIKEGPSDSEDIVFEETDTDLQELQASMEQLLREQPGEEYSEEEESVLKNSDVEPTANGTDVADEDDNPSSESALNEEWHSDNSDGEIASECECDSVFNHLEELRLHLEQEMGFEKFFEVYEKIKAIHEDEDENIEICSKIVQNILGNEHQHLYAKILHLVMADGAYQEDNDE

[13] = biological target: T5, Serine/threonine-protein kinase Nek1 (Homo sapiens); conditions: at 1 µM
[14] = biological target: T6, Serine/threonine-protein kinase Nek2 (Homo sapiens) (UniProt P51955); conditions: at 0.1 µM
T6 sequence (whole entry): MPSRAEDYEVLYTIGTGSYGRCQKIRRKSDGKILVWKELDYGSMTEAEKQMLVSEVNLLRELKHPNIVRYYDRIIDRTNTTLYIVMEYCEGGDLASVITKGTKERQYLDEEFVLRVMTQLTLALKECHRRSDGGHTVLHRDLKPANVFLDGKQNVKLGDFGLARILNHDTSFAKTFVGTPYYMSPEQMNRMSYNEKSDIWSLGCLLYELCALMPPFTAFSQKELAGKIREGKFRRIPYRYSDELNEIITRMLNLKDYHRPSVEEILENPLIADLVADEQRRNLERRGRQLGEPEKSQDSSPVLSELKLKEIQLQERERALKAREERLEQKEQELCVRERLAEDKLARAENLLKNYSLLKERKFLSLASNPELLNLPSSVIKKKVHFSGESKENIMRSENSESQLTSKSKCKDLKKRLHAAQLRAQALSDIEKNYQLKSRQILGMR

[15] = biological target: T6, Serine/threonine-protein kinase Nek2 (Homo sapiens); conditions: at 1 µM
[16] = biological target: Serine/threonine-protein kinase Nek6 (Homo sapiens) (UniProt Q9HC98); conditions: at 0.1 µM
Chain of Serine/threonine-protein kinase Nek6 (Homo sapiens) (Q9HC98 whole entry): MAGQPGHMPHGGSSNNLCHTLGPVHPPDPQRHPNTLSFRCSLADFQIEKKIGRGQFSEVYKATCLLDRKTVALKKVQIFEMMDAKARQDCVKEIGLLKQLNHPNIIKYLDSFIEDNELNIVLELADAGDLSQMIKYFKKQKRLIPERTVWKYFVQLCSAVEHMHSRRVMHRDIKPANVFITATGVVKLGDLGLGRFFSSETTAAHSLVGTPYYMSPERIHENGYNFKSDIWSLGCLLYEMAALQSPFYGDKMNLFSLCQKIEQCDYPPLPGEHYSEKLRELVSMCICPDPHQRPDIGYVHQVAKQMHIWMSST

[17] = biological target: Serine/threonine-protein kinase Nek6 (Homo sapiens) (UniProt Q9HC98); conditions: at 1 µM
[18] = biological target: Serine/threonine-protein kinase Nek7 (Homo sapiens) (UniProt Q8TDX7); conditions: at 0.1 µM
Chain of Serine/threonine-protein kinase Nek7 (Homo sapiens) (Q8TDX7 whole entry, looked up): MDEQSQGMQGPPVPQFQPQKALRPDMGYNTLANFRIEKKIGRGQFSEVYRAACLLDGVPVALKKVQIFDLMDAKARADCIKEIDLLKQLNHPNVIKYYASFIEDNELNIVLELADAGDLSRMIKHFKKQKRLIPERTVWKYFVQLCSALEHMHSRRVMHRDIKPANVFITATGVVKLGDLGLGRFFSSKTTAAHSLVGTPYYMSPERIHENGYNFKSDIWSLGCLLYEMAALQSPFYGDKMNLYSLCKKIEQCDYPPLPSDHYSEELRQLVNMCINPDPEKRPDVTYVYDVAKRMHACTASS

[19] = biological target: Serine/threonine-protein kinase Nek7 (Homo sapiens) (UniProt Q8TDX7); conditions: at 1 µM
[20] = biological target: T7, Serine/threonine-protein kinase Nek9 (Homo sapiens) (UniProt Q8TD19); conditions: at 0.1 µM;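 also: reported value is the mean percent inhibition of NEK9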
T7 sequence (whole entry): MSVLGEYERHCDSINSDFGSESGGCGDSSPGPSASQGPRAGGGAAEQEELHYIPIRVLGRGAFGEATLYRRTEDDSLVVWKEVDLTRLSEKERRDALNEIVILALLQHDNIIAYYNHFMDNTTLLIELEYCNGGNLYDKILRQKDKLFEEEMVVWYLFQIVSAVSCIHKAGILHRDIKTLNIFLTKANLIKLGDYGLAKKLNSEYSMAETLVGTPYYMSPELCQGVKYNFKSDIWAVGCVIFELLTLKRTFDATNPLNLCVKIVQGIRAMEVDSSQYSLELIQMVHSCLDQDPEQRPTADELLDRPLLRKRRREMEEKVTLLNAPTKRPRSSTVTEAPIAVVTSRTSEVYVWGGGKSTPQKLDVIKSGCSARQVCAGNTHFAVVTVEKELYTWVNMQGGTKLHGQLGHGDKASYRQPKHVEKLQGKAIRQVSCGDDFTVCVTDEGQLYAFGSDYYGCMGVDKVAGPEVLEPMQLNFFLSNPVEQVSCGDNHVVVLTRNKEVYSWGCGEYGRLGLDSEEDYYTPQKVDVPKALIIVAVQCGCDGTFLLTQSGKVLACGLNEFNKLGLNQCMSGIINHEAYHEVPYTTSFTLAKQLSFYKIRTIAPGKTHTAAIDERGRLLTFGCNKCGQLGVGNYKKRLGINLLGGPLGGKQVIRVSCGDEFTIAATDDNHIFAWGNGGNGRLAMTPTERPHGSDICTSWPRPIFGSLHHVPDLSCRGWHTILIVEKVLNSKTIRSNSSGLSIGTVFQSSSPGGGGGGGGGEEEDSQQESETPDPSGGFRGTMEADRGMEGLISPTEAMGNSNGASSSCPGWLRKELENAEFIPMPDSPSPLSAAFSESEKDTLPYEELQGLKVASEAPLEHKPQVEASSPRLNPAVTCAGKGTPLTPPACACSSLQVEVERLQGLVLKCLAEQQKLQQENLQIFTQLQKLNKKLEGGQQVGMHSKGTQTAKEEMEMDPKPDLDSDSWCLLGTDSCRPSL

Chain of Sphingosine kinase 1 (Homo sapiens) (Q9NYA1 whole entry): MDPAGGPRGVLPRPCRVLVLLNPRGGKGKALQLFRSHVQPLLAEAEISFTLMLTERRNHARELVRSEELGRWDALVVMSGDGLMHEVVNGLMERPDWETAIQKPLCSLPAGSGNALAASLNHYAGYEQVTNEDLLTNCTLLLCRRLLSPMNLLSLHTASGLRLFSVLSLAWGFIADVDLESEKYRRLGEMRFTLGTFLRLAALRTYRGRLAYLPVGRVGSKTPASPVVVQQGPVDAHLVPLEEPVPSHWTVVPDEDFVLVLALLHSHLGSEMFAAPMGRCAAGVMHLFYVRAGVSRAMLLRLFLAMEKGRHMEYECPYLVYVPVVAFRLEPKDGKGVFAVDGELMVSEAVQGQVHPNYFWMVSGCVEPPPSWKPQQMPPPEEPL

Cc1cc(O)cc(C)c1/C=C/c1cncc(-c2nn[nH]n2)c1
inhibition [1]: -1.54%
inhibition [2]: 1.53%
inhibition [3]: -0.11%
inhibition [4]: 2.01%
inhibition [5]: 6.14%
inhibition [6]: 4.82%
inhibition [7]: 4%
inhibition [8]: 5.96%
inhibition [9]: 4.65%
inhibition [10]: 5.04%
inhibition [11]: 4.14%
inhibition [12]: 3.13%
inhibition [13]: 3.26%
inhibition [14]: 5.36%
inhibition [15]: 4.88%
inhibition [16]: 1.26%
inhibition [17]: 1.3%
inhibition [18]: 4.96%
inhibition [19]: 4.04%
inhibition [20]: 4.65%
